The nature of assay [1]: qHTS of pediatric cancer cell lines to identify multiple opportunities for drug repurposing: Primary screen for Saos-2 cells (AID 1347097). Further: nearly all actives have a fitted effect of over 40% in size. Further: potency means the concentration at half of the fitted maximal effect. An outline of the steps:
(§1)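 Primary screen of approved and investigational compounds on cells in growth media at 37 degrees C, 5% CO2. MIPE set at 11-point and NPC set at 8-point dilutions; viability scored by ATP-based luminescence at 48 hours.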
In general terms: In qHTS, concentration-response curves come from the screen itself.

A short description of assay [2]: qHTS of pediatric cancer cell lines to identify multiple opportunities for drug repurposing: Primary screen for SK-N-SH cells (AID 1347098). Further: nearly all actives have a fitted effect of over 65% in size. Further: potency means the concentration at half of the fitted maximal effect. In outline: (§2)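 Cells (500-1,000/well) rested 5 h, then received compounds for 48 h; metabolically active cells were measured by CellTiter-Glo luminescence. Final concentrations spanned up to 46 µM (MIPE, 11-point) or 0.59 nM-46 µM (NPC, 8-point) in primary screens, 11-point in follow-ups.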

The nature of assay [3]: qHTS of pediatric cancer cell lines to identify multiple opportunities for drug repurposing: Primary screen for LAN-5 cells (AID 1347100). Further: potency means the concentration at half of the fitted maximal effect. An outline of the steps: (§3)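 Cells (500-1,000/well) in growth media were settled 5 h at 37 degrees C, then given compounds for 48 h. Viability was read as CellTiter-Glo luminescence. Primary runs used MIPE at 11 points (0.78 nM-46 µM) and NPC at 8 points (0.59 nM-46 µM); follow-ups used 11 points.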

Assay [4] can be described thus: qHTS of pediatric cancer cell lines to identify multiple opportunities for drug repurposing: Primary screen for BT-12 cells (AID 1347101). Further: nearly all actives have a fitted effect of over 25% in size. Further: potency means the concentration at half of the fitted maximal effect. An outline of the steps: as §2
Assay [5] in a line: qHTS of pediatric cancer cell lines to identify multiple opportunities for drug repurposing: Primary screen for Rh18 cells (AID 1347102). Further: nearly all actives have a fitted effect of over 65% in size. Further: potency means the concentration at half of the fitted maximal effect. In outline:
as §3

Assay [6] can be described thus: qHTS of pediatric cancer cell lines to identify multiple opportunities for drug repurposing: Primary screen for OHS-50 cells (AID 1347103). Further: nearly all actives have a fitted effect of over 40% in size. Further: potency means the concentration at half of the fitted maximal effect. An outline of the steps:
as §2

Assay [7] in a line: qHTS of pediatric cancer cell lines to identify multiple opportunities for drug repurposing: Primary screen for Rh30 cells (AID 1347107). Further: nearly all actives have a fitted effect of over 75% in size. Further: potency means the concentration at half of the fitted maximal effect. In outline: as §3
A short description of assay [8]: qHTS of pediatric cancer cell lines to identify multiple opportunities for drug repurposing: Primary screen for Rh41 cells (AID 1347108). Further: nearly all actives have a fitted effect of over 70% in size. Further: potency means the concentration at half of the fitted maximal effect. In outline:
as §1

Assay [9] is described as follows: qHTS of pediatric cancer cell lines to identify multiple opportunities for drug repurposing: Primary screen for NB1643 cells (AID 1347099). Further: nearly all actives have a fitted effect of over 50% in size. Further: potency means the concentration at half of the fitted maximal effect. In outline:
as §1

The nature of assay [10]: qHTS of pediatric cancer cell lines to identify multiple opportunities for drug repurposing: Primary screen for RD cells (AID 1347104). Further: nearly all actives have a fitted effect of over 55% in size. Further: potency means the concentration at half of the fitted maximal effect. In outline:
as §1

Assay [11] is described as follows: qHTS of pediatric cancer cell lines to identify multiple opportunities for drug repurposing: Primary screen for control Hh wild type fibroblast cells (AID 1347106). Further: nearly all actives have a fitted effect of over 55% in size. Further: potency means the concentration at half of the fitted maximal effect. An outline of the steps: as §3
A short description of assay [12]: qHTS of pediatric cancer cell lines to identify multiple opportunities for drug repurposing: Primary screen for MG 63 (6-TG R) cells (AID 1347105). Further: nearly all actives have a fitted effect of over 50% in size. Further: potency means the concentration at half of the fitted maximal effect. In outline: as §1
The nature of assay [13]: qHTS of pediatric cancer cell lines to identify multiple opportunities for drug repurposing: Confirmatory screen for SK-N-MC cells (AID 1347111).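 Further: potency means the concentration at half of the fitted maximal effect; cells exposed to compound for 48 h before the readout; nearly all actives have a fitted effect of over 70% in size.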 In outline:
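Metabolically active cells were quantified by ATP-dependent luminescence (CellTiter-Glo, 15 min at room temperature) following 48 h treatment. Cells had been plated at 500-1,000 per well and settled for 5 h beforehand.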

Assay [14] can be described thus: qHTS of pediatric cancer cell lines to identify multiple opportunities for drug repurposing: Confirmatory screen for LAN-5 cells (AID 1347113). Further: nearly all actives have a fitted effect of over 65% in size. Further: potency means the concentration at half of the fitted maximal effect. In outline:
as §3

The nature of assay [15]: qHTS of pediatric cancer cell lines to identify multiple opportunities for drug repurposing: Confirmatory screen for NB-EBc1 cells (AID 1347115).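 Further: cells exposed to compound for 48 h before the viability read; nearly all actives have a fitted effect of over 45% in size.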 Further: potency means the concentration at half of the fitted maximal effect. An outline of the steps:
as §3

Assay [16] in a line: qHTS of pediatric cancer cell lines to identify multiple opportunities for drug repurposing: Confirmatory screen for SJ-GBM2 cells (AID 1347116). Further: nearly all actives have a fitted effect of over 60% in size. An outline of the steps:
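Viability measured as metabolically active cells via CellTiter-Glo luminescence following 48 hours of compound exposure, 11-point dilutions in confirmatory testing. 500-1,000 cells/well plated 5 hours before dosing; controls were DMSO and 2.3 µM bortezomib.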

Assay [17] in a line: qHTS of pediatric cancer cell lines to identify multiple opportunities for drug repurposing: Confirmatory screen for BT-37 cells (AID 1347117). Further: nearly all actives have a fitted effect of over 55% in size. Further: potency means the concentration at half of the fitted maximal effect. An outline of the steps:
as §3

Assay [18] in a line: qHTS of pediatric cancer cell lines to identify multiple opportunities for drug repurposing: Confirmatory screen for MG 63 (6-TG R) cells (AID 1347119). Further: nearly all actives have a fitted effect of over 55% in size. An outline of the steps:
as §3

The nature of assay [19]: qHTS of pediatric cancer cell lines to identify multiple opportunities for drug repurposing: Confirmatory screen for A673 cells (AID 1347110).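 Further: potency means the concentration at half of the fitted maximal effect; cells exposed to compound for 48 h before the viability read; nearly all actives have a fitted effect of over 65% in size.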 An outline of the steps:
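A673 cells seeded at 500-1,000 cells/well, rested 5 h, then dosed; primary MIPE 11-point (0.78 nM to 46 µM), NPC (0.59 nM to 46 µM); confirmatory 11-point. CellTiter-Glo luminescence after 48 h.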

Results filed as inconclusive are left out. A number with no mark means an inactive call. The source made the active and inactive calls. The call rests on the fitted dose curve; in most records, active means well fitted curve in the direction sought with a large enough effect; inconclusive means small, poorly fitted or top-dose-only effect, or another doubt; inactive means no such curve, though single readings can be large; an effect the other way counts as inactive or inconclusive.

As for `CCCCCCCCCCCCCCCC[N+](C)(C)CCN(Cc1ccc(OC)cc1)c1ncccn1`, the Potency in assay [1] is 15 µM (active); in [2], 27.3 µM (active); in assay [3], 23.7 µM (active); in [4], 7.77 µM (active); in assay [5], 13.3 µM (active); in assay [6] it was 6.92 µM (active). For the same molecule, the Potency in [7] and in [8] was 16.8 µM (active) in each case.
Consider `c1ccc(OCc2ccc(CCCN3CCOCC3)cc2)cc1`, for which the Potency entry in assay [1], in assay [2], in assay [9], in assay [5], in assay [10] and in assay [11] was “inactive” throughout. In addition, the Potency result in [7] and in [8] was “inactive” in each case.
For `NC(=NCCCCCCN=C(N)/N=C(\N)Nc1ccc(Cl)cc1)/N=C(\N)Nc1ccc(Cl)cc1`, the Potency was 26.6 µM (active) in assay [1], 7.7 µM (active) in assay [2], 9.78 µM (active) in assay [4] and 26.6 µM (active) in assay [10]. For the same molecule, the Potency result in assay [11] is “inactive”.
Consider `CCN(CC)C(=O)/C(C#N)=C/c1cc(O)c(O)c([N+](=O)[O-])c1`, for which the Potency result in assay [1], in assay [2], in [9], in assay [5], in assay [10] and in assay [12] was “inactive” each time. Further, the Potency result in [11], in assay [7] and in assay [8] was “inactive” throughout.
In the case of `Cc1cccc(C)c1NC(=O)CN1CCN(CCCC(c2ccc(F)cc2)c2ccc(F)cc2)CC1`, the Potency result in [1], in assay [2], in assay [9], in assay [4], in assay [5] and in [10] was “inactive” throughout. Further, the Potency entry in [12], in [7] and in [8] was “inactive” throughout.
As for `COc1cccc(CCc2ccccc2OCC(CN(C)C)OC(=O)CCC(=O)O)c1` (centres undefined), the Potency entry in assay [1], in assay [9], in assay [12], in assay [11], in [7] and in [8] was “inactive” throughout. Further, the Potency in assay [2] is 17.2 µM (active).
Turning to `Cc1ccc(O)c2ncccc12`, the Potency in assay [1] was 21.1 µM (active); in [2], 7.7 µM (active); in assay [9] it was 2.37 µM (active); in assay [4] it was 11 µM (active); in assay [10], 8.41 µM (active); in [8], 4.73 µM (active).
Regarding `CCCCS(=O)(=O)N[C@@H](Cc1ccc(OCCCCC2CCNCC2)cc1)C(=O)O`, the Potency entry in assay [1], in [9], in [3], in [4], in assay [5] and in assay [6] was “inactive” throughout. For the same molecule, the Potency entry in [10], in [12], in assay [11], in assay [7] and in [8] was “inactive” each time.
Take `C=C1C[C@H]2[C@@H]3C=C(C)C4=CC(=O)CC[C@]4(C)[C@H]3CC[C@]2(C)[C@@]1(OC(C)=O)C(C)=O`: the Potency result in assay [1], in assay [2], in assay [9], in assay [5], in assay [10] and in assay [12] was “inactive” in each case. The Potency entry in assay [11], in assay [7], in assay [8], in [14], in [15] and in assay [16] was “inactive” in each case. Moreover, the Potency entry in [17] and in assay [18] was “inactive” each time. Besides, the Potency in [13] is 2.61 µM (active).
`Oc1cc(O)c2c(c1)O[C@H](c1ccc(O)c(O)c1)[C@H](O)C2`: the Potency entry in [1], in [9], in assay [3], in assay [4], in assay [5] and in assay [6] was “inactive” each time. The Potency entry in assay [10], in assay [12], in assay [11], in assay [7] and in assay [8] was “inactive” each time.
With `Oc1ccc(O)cc1`, the Potency result in assay [1], in [2], in [5], in assay [10], in assay [12] and in assay [11] was “inactive” in each case. Further, the Potency result in [7], in assay [16], in [17] and in assay [18] was “inactive” in each case. Further, the Potency in assay [3] was 7.5 µM (active); in [15] it was 14.7 µM (active).
With `Oc1c(I)cc(Cl)c2cccnc12`, the Potency in [1] was 21.1 µM (active); in [2], 27.3 µM (active); in assay [6], 21.9 µM (active); in [12], 21.1 µM (active). The Potency result in assay [11] and in assay [7] was “inactive” throughout.
As to `CCCCOc1ccc(OCCCN2CCOCC2)cc1`, the Potency entry in [1], in assay [2], in [9], in assay [5], in assay [10] and in assay [12] was “inactive” throughout. In addition, the Potency result in assay [11], in assay [7] and in assay [8] was “inactive” throughout.
As to `OC[C@H]1O[C@@H](n2cnc3c(=S)nc[nH]c32)[C@H](O)[C@@H]1O`, the Potency in [1] is 15 µM (active); in assay [9] it was 0.75 µM (active); in assay [3], 2.11 µM (active); in assay [4], 9.78 µM (active); in assay [6], 0.55 µM (active); in assay [19], 2.08 µM (active). The Potency is 1.17 µM (active) in assay [14], 3.69 µM (active) in assay [15] and 2.93 µM (active) in assay [17]. Also, the Potency entry in assay [5], in assay [10], in assay [12], in [11] and in [18] was “inactive” throughout.
For `COc1cccc2c1C(=O)c1c(O)c3c(c(O)c1C2=O)C[C@@](O)(C(C)=O)C[C@@H]3O[C@H]1C[C@H](N)[C@H](O)[C@H](C)O1`, the Potency in assay [1] is 0.266 µM (active); in assay [2], 0.386 µM (active); in assay [9], 0.133 µM (active); in assay [4], 0.55 µM (active); in [5] it was 0.473 µM (active); in assay [6] it was 0.347 µM (active). Besides, the Potency in assay [10] is 1.19 µM (active); in [11] it was 16.8 µM (active); in assay [8], 0.75 µM (active). The Potency entry in assay [7] is “inactive”.
Regarding `CCCCCCCCCCCCCCCC[N+](C)(C)CC`, the Potency is 13.3 µM (active) in assay [1]; 12.2 µM (active) in assay [2]; 2.76 µM (active) in assay [4]; 0.473 µM (active) in [5]; 0.692 µM (active) in [6]; 13.3 µM (active) in assay [10]. Moreover, the Potency is 26.6 µM (active) in assay [12] and 13.3 µM (active) in [8].
Take `CCCCCCCCCCCCCCCCOP(=O)([O-])OCC[N+](C)(C)C`: the Potency result in assay [1], in [4], in assay [5], in [11] and in assay [7] was “inactive” in each case. Further, the Potency in assay [2] is 13.7 µM (active).
Take `O=C(Nc1ccc(Cl)c(Cl)c1)C1CC1`: the Potency result in [1], in assay [2], in [9], in [3], in assay [5] and in [10] was “inactive” each time. The Potency entry in [11], in assay [7] and in assay [8] was “inactive” in each case.
Turning to `O=C1OCCN1/N=C/c1ccc([N+](=O)[O-])o1`, the Potency entry in assay [1], in assay [9], in assay [3], in assay [4], in assay [5] and in assay [6] was “inactive” in each case. The Potency result in assay [10], in assay [12], in assay [11], in [7] and in assay [8] was “inactive” throughout.

Source of the values: PubChem BioAssay (NCATS).
